# Several values for one entry are separate records, joined by “and”; a condition that tells them apart may be missing. Equal entries are not always repeated. Inconclusive results are not listed. A call without a number means that no potency is given here. Some compounds were tested as several samples or in several runs, with calls that do not always agree. Activity calls are given as the source filed them. Unless noted, calls come from the whole dose curve; as a rule, active = well fitted curve in the direction sought with a large enough effect in the repeat runs; inconclusive = weak or mixed curves; inactive = no such curve, though single readings can be large; an effect the other way counts as inactive or inconclusive.
# How the values were obtained:
# [1] = qHTS assay for small molecule agonists of the p53 signaling pathway (AID 651631; calls by dose curve; note: nearly all actives have a fitted effect of over 15% in size); settings: HCT-116 p53RE-bla reporter, beta-lactamase FRET ratio, 16 h; series mostly up to 73.3 µM
# Summary of the method: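 HCT-116 cells carrying a stable p53 response element–beta-lactamase reporter were plated, rested 5 h at 37 °C, then exposed to compound in DMSO for 16 h at 37 °C; reporter activity was read as FRET substrate fluorescence after 2 h at room temperature.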
# [2] = qHTS assay for small molecules that induce genotoxicity in human embryonic kidney cells expressing luciferase-tagged ATAD5 (AID 651632); settings: HEK293T ATAD5-luciferase induction, 16 h; series mostly up to 83.3 µM; note: nearly all actives have a fitted effect of over 15% in size
# Summary of the method: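 ATAD5-luc HEK293T, 2,000 cells/well; cpd or DMSO pin-transferred; 16 hr, 37C/5% CO2; Amplite 30 min RT; luminescence.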
# [3] = qHTS assay for small molecule agonists of the p53 signaling pathway - cell viability (AID 651633; calls by dose curve; note: nearly all actives have a fitted effect of over 30% in size); settings: p53RE-bla HCT-116 viability, ATP luminescence, 16 h; series mostly up to 83.3 µM
# Summary of the method: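 p53RE-bla cells, seeded at 4,000 per well and rested 5 h at 37 C/5% CO2, received compounds in DMSO for 16 h at 37 C. CellTiter-Glo was then added, and luminescence was read after 30 min at room temperature to gauge cytotoxicity.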
# [4] = qHTS assay for small molecules that induce genotoxicity in human embryonic kidney cells expressing luciferase-tagged ATAD5 - cell viability (AID 651634; calls by dose curve; note: nearly all actives have a fitted effect of over 25% in size); settings: HEK293T ATAD5-luc cells viability, CellTiter-Fluor, 15.5 h; series mostly up to 83.3 µM
# Summary of the method: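 Fluorescence from CellTiter-Fluor, reporting protease activity within live cells, served as the viability read-out. HEK293T cells carrying luciferase-tagged ATAD5 had been treated with compound for 15.5 hr at 37C.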
# [5] = qHTS assay for small molecule disruptors of the mitochondrial membrane potential - cell viability (AID 720634; calls by dose curve; note: nearly all actives have a fitted effect of over 20% in size; note: potency is the fitted concentration of half-maximal effect); settings: HepG2 viability, ATP luminescence (CellTiter-Glo), 1 h; series mostly up to 83.2 µM
# Summary of the method: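 Cells: HepG2, 2,000/well, attached overnight. Compound 1 hr, 37 C/5% CO2. +m-MPI dye, +CellTiter-Glo 30 min RT. Readout: luminescence (ATP).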
# [6] = qHTS assay for small molecule disruptors of the mitochondrial membrane potential (AID 720635); settings: HepG2 mitochondrial membrane potential, Mito-MPS dye ratio; series mostly up to 83.2 µM; note: potency is the fitted concentration of half-maximal effect
# Summary of the method: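 HepG2 cells (2,000/well) attached overnight at 37C, then took compound for 1 hr at 37C, 5% CO2. Mito-MPS dye was added for 30 min; fluorescence was read at 490/535 nm (monomers) and 540/590 nm (aggregates).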
# [7] = qHTS assay to test for compound auto fluorescence at 590 nm (red) in HepG2 cells (AID 720674); settings: HepG2 autofluorescence, red 540/590 nm, 1 h; series mostly up to 91.3 µM
# Summary of the method: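 Rose Bengal sodium served as the red fluorophore standard. HepG2 monolayers (overnight attachment, MEM with 10% FBS) were exposed to test compounds for 1 hr at 37 C and read at Ex 540/Em 590 nm.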
# [8] = qHTS assay to test for compound auto fluorescence at 535 nm (green) in HepG2 cells (AID 720675); settings: green autofluorescence 485/535 nm, 1 h; series mostly up to 91.3 µM
# [9] = qHTS assay to test for compound auto fluorescence at 460 nm (blue) in HEK293 cells (AID 720678); settings: blue autofluorescence 405/460 nm; series mostly up to 91.3 µM
# Summary of the method: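 HEK293 cells (2,000/well, medium with 10% dialyzed FBS) attached 4-5 hr, then exposed to compound overnight at 37C, 5% CO2. Blue fluorescence read at 405/460 nm, with triamterene as reference fluorophore.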
# [10] = qHTS assay to test for compound auto fluorescence at 590 nm (red) in HEK293 cells (AID 720679); settings: red autofluorescence 540/590 nm; series mostly up to 91.3 µM
# Summary of the method: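 HEK293 cells (2,000/well, 10% dialyzed FBS) attached 4-5 hr, then dosed with compound or DMSO and incubated overnight at 37C, 5% CO2. Red fluorescence read at 540/590 nm, Rose Bengal sodium as reference fluorophore.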
# [11] = qHTS assay to test for compound auto fluorescence at 535 nm (green) in HEK293 cells (AID 720680); settings: green autofluorescence 485/535 nm; series mostly up to 91.3 µM
# [12] = qHTS assay to test for compound auto fluorescence at 460 nm (blue) in HEK293 cell free culture (AID 720681); settings: cell-free medium, autofluorescence 405/460 nm (blue); series mostly up to 91.3 µM
# Summary of the method: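 Test compounds were pinned into cell-free culture medium (DMEM with 10% FBS) and fluorescence was read directly at Ex/Em 405/460 nm. Signals were expressed as fluorescence equivalents of triamterene, with DMSO vehicle as control.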
# [13] = qHTS assay to test for compound auto fluorescence at 535 nm (green) in HEK293 cell free culture (AID 720682); settings: cell-free medium, green autofluorescence 485/535 nm, stronger effect = higher value; series mostly up to 91.3 µM
# Summary of the method: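 Read-out: 485/535 nm fluorescence intensity, calibrated against fluorescein. Medium only (DMEM + 10% FBS, no cells); test compound or DMSO vehicle added by pintool before plate reading.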
# [14] = qHTS assay to test for compound auto fluorescence at 590 nm (red) in HEK293 cell free culture (AID 720683); settings: cell-free medium autofluorescence, Ex540/Em590 red; series mostly up to 91.3 µM
# Summary of the method: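 Tox21 10K library compounds were pinned into cell-free DMEM with 10% FBS and fluorescence was read at excitation 540 nm. Activity is expressed as Rose Bengal sodium equivalency.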
# [15] = qHTS assay to test for compound auto fluorescence at 590 nm (red) in HepG2 cell free culture (AID 720684); settings: cell-free medium autofluorescence, red 540/590 nm; series mostly up to 91.3 µM
# Summary of the method: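 Measured in medium alone (MEM containing 10% FBS) following pintool addition of compound; emission at 590 nm with 540 nm excitation, referenced to Rose Bengal sodium.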
# [16] = qHTS assay to test for compound auto fluorescence at 460 nm (blue) in HepG2 cell free culture (AID 720685); settings: Cell-free culture medium, blue autofluorescence 405/460 nm; series mostly up to 91.3 µM
# Summary of the method: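 Compound (23 nL) or DMSO pinned into cell-free MEM with 10% FBS; blue fluorescence read at 405/460 nm excitation/emission, expressed as auto-fluorescence equivalency to triamterene.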
# [17] = qHTS assay to test for compound auto fluorescence at 535 nm (green) in HepG2 cell free culture (AID 720686); settings: Cell-free medium, green autofluorescence 485/535 nm; series mostly up to 91.3 µM
# [18] = qHTS assay to test for compound auto fluorescence at 460 nm (blue) in HepG2 cells (AID 720687); settings: autofluorescence 405/460 nm, 1 h; series mostly up to 91.3 µM
# Summary of the method: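 Cells (2,000/well in MEM with 10% FBS) attached overnight at 37 C, then were exposed to compound or DMSO for 1 hr at 37 C, 5% CO2. Fluorescence read at Ex/Em 405/460 nm, expressed as triamterene-equivalent signal.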
# [19] = biological target: Glucocorticoid receptor (Homo sapiens) (UniProt P04150); assay: qHTS assay to identify small molecule agonists of the glucocorticoid receptor (GR) signaling pathway (AID 720691; active = well fitted activation curve with a large enough effect in the signal ratio in the repeat runs, not every such curve was filed as active; the % refers to the signal ratio); settings: GR-bla HeLa, beta-lactamase reporter ratio, 18 h; series mostly up to 62.4 µM
# Glucocorticoid receptor (Homo sapiens), sequence (P04150 whole entry, looked up): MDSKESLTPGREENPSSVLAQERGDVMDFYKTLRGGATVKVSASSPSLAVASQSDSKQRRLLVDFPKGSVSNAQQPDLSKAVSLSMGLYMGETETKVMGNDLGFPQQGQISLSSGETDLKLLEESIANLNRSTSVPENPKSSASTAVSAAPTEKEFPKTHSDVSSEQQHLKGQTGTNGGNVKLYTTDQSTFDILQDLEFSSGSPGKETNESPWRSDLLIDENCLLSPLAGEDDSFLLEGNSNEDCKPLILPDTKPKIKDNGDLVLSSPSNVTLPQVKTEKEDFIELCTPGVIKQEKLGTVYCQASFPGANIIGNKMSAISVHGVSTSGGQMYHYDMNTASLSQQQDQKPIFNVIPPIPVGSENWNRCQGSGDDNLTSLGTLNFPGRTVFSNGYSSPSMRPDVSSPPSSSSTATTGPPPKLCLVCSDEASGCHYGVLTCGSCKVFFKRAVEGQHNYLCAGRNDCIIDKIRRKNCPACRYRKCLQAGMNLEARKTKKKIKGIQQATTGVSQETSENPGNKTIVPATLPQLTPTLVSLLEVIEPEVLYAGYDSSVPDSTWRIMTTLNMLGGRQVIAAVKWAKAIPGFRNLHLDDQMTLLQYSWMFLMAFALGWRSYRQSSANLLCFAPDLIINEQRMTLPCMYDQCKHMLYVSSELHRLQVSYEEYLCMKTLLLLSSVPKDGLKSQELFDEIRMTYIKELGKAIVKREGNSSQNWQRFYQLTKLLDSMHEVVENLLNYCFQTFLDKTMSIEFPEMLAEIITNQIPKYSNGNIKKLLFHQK
# Summary of the method: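 Fluorescence intensity from LiveBLAzer B/G FRET substrate (2 h, room temperature) reports beta-lactamase expression driven by the glucocorticoid response element in GR-bla HeLa cells after 18 h compound exposure at 37 C.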
# [20] = biological target: Glucocorticoid receptor (Homo sapiens) (UniProt P04150); assay: qHTS assay to identify small molecule antagonists of the glucocorticoid receptor (GR) signaling pathway (AID 720692; active = well fitted inhibition curve with a large enough effect in the signal ratio in the repeat runs, not every such curve was filed as active; the % refers to the signal ratio); settings: GR-bla HeLa, beta-lactamase FRET ratio, dexamethasone-stimulated, 18 h; series mostly up to 58.5 µM
# Summary of the method: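 HeLa GR-bla cells; cmpd + dex 5 nM final, 18 h 37 C; LiveBLAzer B/G FRET substrate 2 h RT; fluorescence intensity read. Antagonist mode, qHTS.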
SMILES,Potency [1],Potency [2],Potency [3],Potency [4],Potency [5],Potency [6],outcome [7],outcome [8],outcome [9],outcome [10],outcome [11],outcome [12],outcome [13],outcome [14],outcome [15],outcome [16],outcome [17],outcome [18],outcome [19],Potency [20]
CNC(=O)O/N=C(\SC)C(=O)N(C)C,inactive,inactive,inactive,inactive,inactive,inactive,inactive,inactive,inactive,inactive,inactive,inactive,inactive,inactive,inactive,inactive,inactive,inactive,–,–
Cc1cc(O)ccc1Cl,inactive,inactive,inactive,inactive,inactive,10.6 µM (active) and 49.4 µM (active) and 27.3 µM (active),inactive,inactive,inactive,inactive,inactive,inactive,inactive,inactive,inactive,inactive,inactive,inactive,inactive,inactive
Nc1ccc([As](=O)(O)O)cc1,inactive,inactive,inactive,inactive,inactive,inactive,inactive,inactive,inactive,inactive,inactive,inactive,inactive,inactive,inactive,inactive,inactive,inactive,–,–
N#CN=C(N)N,inactive,inactive,inactive,inactive,inactive,inactive,inactive,inactive,inactive,inactive,inactive,inactive,inactive,inactive,inactive,inactive,inactive,inactive,–,–
Nc1cc(Cl)cc(Cl)c1,inactive,inactive,inactive,inactive,inactive,inactive,inactive,inactive,inactive,inactive,inactive,inactive,inactive,inactive,inactive,inactive,inactive,inactive,–,–
[N-]=[N+]=CC(=O)OC[C@H](N)C(=O)O,inactive,inactive,inactive,inactive,inactive,inactive,inactive,inactive,inactive,inactive,inactive,inactive,inactive,inactive,inactive,inactive,inactive,inactive,–,–
OCc1ccco1,inactive,inactive,inactive,inactive,inactive,inactive,inactive,inactive,inactive,inactive,inactive,inactive,inactive,inactive,inactive,inactive,inactive,inactive,–,–
N#Cc1cccc(C#N)c1,inactive,inactive,inactive,inactive,inactive,inactive,inactive,inactive,inactive,inactive,inactive,inactive,inactive,inactive,inactive,inactive,inactive,inactive,inactive,inactive
CNC(=O)O/N=C/C(C)(C)S(C)(=O)=O,inactive,inactive,inactive,inactive,inactive,inactive,inactive,inactive,inactive,inactive,inactive,inactive,inactive,inactive,inactive,inactive,inactive,inactive,inactive,inactive
Cc1cc(Cl)ccc1OC(C)C(=O)O (stereo not given),inactive,inactive,inactive,inactive,inactive,inactive,inactive,inactive,inactive,inactive,inactive,inactive,inactive,inactive,inactive,inactive,inactive,inactive,–,–
CCSC(=O)N1CCCCCC1,inactive,inactive,inactive,inactive,inactive,inactive,inactive,inactive,inactive,inactive,inactive,inactive,inactive,inactive,inactive,inactive,inactive,inactive,–,–
C=CCN=C=S,inactive,inactive,inactive,inactive,inactive,inactive,inactive,inactive,inactive,inactive,inactive,inactive,inactive,inactive,inactive,inactive,inactive,inactive,–,–
COP(=S)(OC)Oc1ccc(SC)c(C)c1,inactive,inactive,inactive,inactive,inactive and 24.3 µM (active),53.9 µM (active) and 27.3 µM (active),inactive,inactive,inactive,inactive,inactive,inactive,inactive,inactive,inactive,inactive,inactive,inactive,inactive,inactive
C=CC(=O)OCCCCCC(C)C,inactive,inactive,inactive,inactive,inactive,inactive,inactive,inactive,inactive,inactive,inactive,inactive,inactive,inactive,inactive,inactive,inactive,inactive,–,–

# From PubChem BioAssay (Tox21)
